Data on seven compounds can be found in PubChem BioAssay (Tox21).

Inconclusive results are not listed. Active and inactive are the calls of the source. Unless noted, the call rests on the fitted dose curve.

Experiment [1] in a line: Nuclear factor erythroid 2-related factor 2/antioxidant responsive element (Nrf2/ARE) small molecule agonists: qHTS cell viability counter screen in human keratinocytes (AID 1919968; active means well fitted curve in the direction sought with a large enough effect in the repeat runs; an effect the other way counts as inactive or inconclusive; further: nearly all actives have a fitted effect of over 55% in size; further: potency means the concentration at half of the fitted maximal effect). In outline:
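Cells of the KeratinoSens line were plated at 1,500 per well and left for 5 h before compound transfer from DMSO stocks. After a 23 h incubation (37 C, 5% CO2), CellTiter-Fluor was added. Signal was taken as fluorescence intensity 1 h later.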

Experiment [2] addresses Gonadotropin-releasing hormone receptor (Homo sapiens) (UniProt P30968). Put plainly: Human gonadotropin-releasing hormone receptor (GnRHR) small molecule agonists, calcium flux assay in GnRHR-HEK293 cells (AID 1920063). Further: nearly all actives have a fitted effect of over 35% in size. In outline: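 Compounds dissolved in DMSO are pin-transferred onto dye-loaded GnRHR-HEK293 cells, which were seeded 18 h before at 37 C/5% CO2. Calcium signal is read as fluorescence intensity at 1 s intervals for 3 min.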

Experiment [3] concerns the target KiSS-1 receptor (Homo sapiens) (UniProt Q969F8). Put plainly: Human kisspeptin (KISS1R) small molecule agonists, calcium flux assay in KISS1R-HEK293 cells (AID 1920064; active means well fitted curve in the direction sought with a large enough effect in the repeat runs; an effect the other way counts as inactive or inconclusive). In outline: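 Cell line: HEK293, stable human KISS1R. Dye loading 1 h at 37 C after 18 h culture. Read: kinetic fluorescence, 480/540 nm, 3 min at 1 s intervals.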
A short description of experiment [4]: G protein-coupled receptor (GPCR) small molecule agonists, calcium flux assay: HEK293 wild type cell line counter screen (AID 1920065). An outline of the steps: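 Tox21 10K compounds, 15 concentrations each in triplicate, pin-transferred in DMSO onto dye-loaded cells; kinetic read at 480/540 nm for 3 min, 1 s intervals.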
Experiment [5] is described as follows: p53 small molecule agonists, cell-based qHTS assay with human liver microsomes (AID 1963577).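 Further: p53 response element beta-lactamase reporter cells with liver microsomes plus NADPH.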 In outline: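 Steps: plate p53RE-bla cells, incubate 5 h at 37 C; add compound in DMSO; add microsomes (0.5 mg/mL final) and NADPH (0.5 mg/mL final); incubate 16 h at 37 C; add LiveBLAzer, 2 h RT; read fluorescence.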
In general terms: qHTS replaces the single test concentration by a dilution series.

Experiment [6] is described as follows: p53 small molecule agonists, cell-based qHTS assay with rat liver microsomes (AID 1963578). In outline:
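Metabolic activation is supplied by rat liver microsomes with NADPH (each 0.5 mg/mL final). p53RE-bla cells incubate with compound 16 h at 37 C; reporter activity is measured by LiveBLAzer fluorescence.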

The nature of experiment [7]: p53 small molecule agonists, cell-based qHTS assay with human liver microsomes: qHTS cell viability counter screen (AID 1963579). Further: nearly all actives have a fitted effect of over 45% in size. An outline of the steps:
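After the 460/530 nm beta-lactamase read, CellTiter-Glo was added to the same wells and luminescence measured after 30 min at room temperature, giving viability of p53RE-bla cells treated 16 h with compounds plus microsomes and NADPH.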

Experiment [8] in a line: p53 small molecule agonists, cell-based qHTS assay (AID 1963582; active means well fitted activation curve with a large enough effect in the signal ratio in the repeat runs, not every such curve was filed as active; the % refers to the signal ratio; further: potency means the concentration at half of the fitted maximal effect). In outline: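 16 h compound exposure (37 C) of p53 response element–bla cells, preceded by 5 h recovery at 37 C/5% CO2; read-out via LiveBLAzer B/G FRET substrate, 2 h RT, fluorescence intensity.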
For experiment [9], the target named is 5-hydroxytryptamine receptor 2A (Homo sapiens) (UniProt P28223). The experiment can be described thus: 5-hydroxytryptamine receptor 2A (HTR2A) small molecule agonists, cell-based qHTS assay (AID 1963587). Further: nearly all actives have a fitted effect of over 30% in size. In outline: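 Kinetic calcium-flux fluorescence (2 min, 1 sec intervals) after compound addition in agonist mode. HTR2A-CHO cells were cultured 18 h, then dye-loaded 1 h at 37 C.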
5-hydroxytryptamine receptor 2A (Homo sapiens), sequence (P28223 whole entry, looked up): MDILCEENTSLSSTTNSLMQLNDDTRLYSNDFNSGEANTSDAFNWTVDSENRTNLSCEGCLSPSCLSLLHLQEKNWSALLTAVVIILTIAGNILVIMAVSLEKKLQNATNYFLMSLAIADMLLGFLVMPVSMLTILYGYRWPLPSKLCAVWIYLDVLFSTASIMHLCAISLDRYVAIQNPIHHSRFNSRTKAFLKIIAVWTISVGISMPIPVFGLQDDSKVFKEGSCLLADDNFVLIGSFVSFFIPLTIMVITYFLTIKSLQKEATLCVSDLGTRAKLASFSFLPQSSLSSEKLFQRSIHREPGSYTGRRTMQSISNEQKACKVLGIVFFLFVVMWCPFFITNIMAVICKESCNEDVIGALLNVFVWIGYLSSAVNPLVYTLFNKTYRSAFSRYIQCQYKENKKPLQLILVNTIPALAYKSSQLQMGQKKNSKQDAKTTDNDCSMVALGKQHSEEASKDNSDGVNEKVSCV

For experiment [10], the target named is Muscarinic acetylcholine receptor M1 (Homo sapiens) (UniProt P11229). Put plainly: Cholinergic receptor muscarinic 1 (CHRM1) small molecule antagonists, cell-based qHTS assay (AID 1963588). Further: nearly all actives have a fitted effect of over 40% in size. An outline of the steps:
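Compounds were tested at 15 concentrations in three independent runs. Dye-loaded CHRM1-CHO cells were exposed 5 min at room temperature before stimulation by acetylcholine added at 50nM. Intracellular calcium was read kinetically on FDSS for 3 min.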

The nature of experiment [11]: cAMP Responsive Elements (CRE) small molecule agonists, cell-based qHTS assay (AID 1963590). An outline of the steps:
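HEK 293T cells stably bearing CRE-bla were plated at 2,000 cells per well and rested 18 h. Compounds, positive controls or DMSO were added for 3 h at 37 C. LiveBLAzer B/G substrate was then loaded for 2 h at room temperature.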

Experiment [12] can be described thus: cAMP Responsive Elements (CRE) small molecule antagonists, cell-based qHTS assay (AID 1963591; active means well fitted inhibition curve with a large enough effect in the signal ratio in the repeat runs, not every such curve was filed as active; the % refers to the signal ratio). In outline: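 First, CRE-bla HEK293T cells settled 18 h at 37 C. Next, compound and 0.25 uM final NKH477 were applied for 3 h. Last, LiveBLAzer B/G substrate was loaded for 2 h at room temperature.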
The target of experiment [13] is Beta-2 adrenergic receptor (Homo sapiens) (UniProt P07550). Put plainly: Adrenergic beta2 receptor (ADRB2) small molecule antagonists, cell-based qHTS assay (AID 1963592). Further: series mostly up to about 92 µM; nearly all actives have a fitted effect of over 50% in size. In outline: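 Assay format: CHO-ADRB2 cells, 18-20hr seeding at 37C/5% CO2, then compound plus 1nM isoproterenol agonist mix for 0.5hr RT. Homogeneous time-resolved fluorescence cAMP detection after 1hr, expressed as 665/615 nm ratio.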
Beta-2 adrenergic receptor (Homo sapiens), sequence (P07550 whole entry, looked up): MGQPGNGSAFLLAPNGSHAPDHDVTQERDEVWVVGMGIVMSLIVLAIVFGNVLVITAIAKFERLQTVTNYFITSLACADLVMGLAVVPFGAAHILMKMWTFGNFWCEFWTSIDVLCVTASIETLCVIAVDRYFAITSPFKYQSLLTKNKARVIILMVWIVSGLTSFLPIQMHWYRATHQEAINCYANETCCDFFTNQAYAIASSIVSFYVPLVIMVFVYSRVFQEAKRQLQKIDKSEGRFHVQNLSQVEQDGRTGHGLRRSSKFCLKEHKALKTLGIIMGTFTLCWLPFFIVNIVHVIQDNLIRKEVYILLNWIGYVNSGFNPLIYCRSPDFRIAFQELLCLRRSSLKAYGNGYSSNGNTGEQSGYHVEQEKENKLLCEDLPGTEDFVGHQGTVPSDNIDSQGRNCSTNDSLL

Experiment [14] concerns the target D(2) dopamine receptor (Homo sapiens) (UniProt P14416). Put plainly: Dopamine D2 receptor (DRD2) small molecule agonists, cell-based qHTS assay (AID 1963594). Further: nearly all actives have a fitted effect of over 35% in size. In outline:
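cAMP accumulation in DRD2-HEK293 cells measured by HTRF after 1 h detection; compounds added 10 min before NKH477 (200nM […]) forskolin-analogue stimulation, 30 min at room temperature, with Ro20-1724 present at 0.1 mM final.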

Experiment [15] shares this target. Put plainly: Dopamine D2 receptor (DRD2) small molecule antagonists, cell-based qHTS assay (AID 1963595; active means well fitted inhibition curve with a large enough effect in the signal ratio in the repeat runs, with a control signal flat; the % refers to the signal ratio). An outline of the steps:
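Cells were plated and grown for 24 h at 37 °C. Ro20-1724 (0.1 mM final) went in first, then compound for 10 min. NKH477 (200 nM) with quinpirole (12 nM) followed for 30 min at RT, then HTRF detection reagents for 1 h.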

Experiment [16] can be described thus: p53 small molecule agonists, cell-based qHTS assay with rat liver microsomes: qHTS cell viability counter screen (AID 1963580). Further: nearly all actives have a fitted effect of over 45% in size. Further: potency means the concentration at half of the fitted maximal effect. In outline: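 Cytotoxicity counter screen: intracellular ATP read by CellTiter-Glo luminescence in the p53 reporter wells. HCT-116 p53RE-bla cells were treated for 16 h at 37 C alongside rat liver microsomes and NADPH, each 0.5 mg/mL final.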

For experiment [17], the target named is 5-hydroxytryptamine receptor 2A (Homo sapiens) (UniProt P28223). Put plainly: 5-hydroxytryptamine receptor 2A (HTR2A) small molecule antagonists, cell-based qHTS assay (AID 1963586). Further: nearly all actives have a fitted effect of over 45% in size. An outline of the steps: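 CHO cells stably expressing human HTR2A were plated for 18 h at 37 C, then loaded with calcium dye for 1 h. Compounds were preincubated 5 min at room temperature before DOI (4 nM solution) was added. Kinetic fluorescence was read for 3 min.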

Experiment [18] has as its target Muscarinic acetylcholine receptor M1 (Homo sapiens) (UniProt P11229). Put plainly: Cholinergic receptor muscarinic 1 (CHRM1) small molecule agonists, cell-based qHTS assay (AID 1963589). Further: nearly all actives have a fitted effect of over 35% in size. In outline:
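Homogeneous fluorescence calcium flux, agonist mode. Human M1-expressing CHO cells; compound dosed at 15 concentrations, three independent runs; signal sampled every 1 sec.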

A short description of experiment [19]: p53 small molecule agonists, cell-based qHTS assay: qHTS cell viability counter screen (AID 1963581). Further: nearly all actives have a fitted effect of over 45% in size. An outline of the steps:
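ATP content measured by luminescence in HCT-116 p53RE-bla cells treated 16 h at 37 C, same wells as the reporter screen.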

D(2) dopamine receptor (Homo sapiens), sequence (P14416 whole entry, looked up): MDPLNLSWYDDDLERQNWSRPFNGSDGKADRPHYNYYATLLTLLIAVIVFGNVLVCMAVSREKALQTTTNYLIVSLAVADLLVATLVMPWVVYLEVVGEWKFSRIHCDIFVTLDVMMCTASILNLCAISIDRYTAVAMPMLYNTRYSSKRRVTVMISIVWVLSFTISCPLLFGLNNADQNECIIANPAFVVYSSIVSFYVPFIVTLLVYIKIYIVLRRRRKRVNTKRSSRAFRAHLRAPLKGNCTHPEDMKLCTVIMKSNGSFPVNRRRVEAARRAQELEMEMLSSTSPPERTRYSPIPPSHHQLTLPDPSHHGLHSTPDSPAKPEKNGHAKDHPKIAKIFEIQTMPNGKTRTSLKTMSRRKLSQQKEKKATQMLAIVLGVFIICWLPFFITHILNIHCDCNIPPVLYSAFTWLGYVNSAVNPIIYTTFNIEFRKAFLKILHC
KiSS-1 receptor (Homo sapiens), sequence (Q969F8 whole entry, looked up): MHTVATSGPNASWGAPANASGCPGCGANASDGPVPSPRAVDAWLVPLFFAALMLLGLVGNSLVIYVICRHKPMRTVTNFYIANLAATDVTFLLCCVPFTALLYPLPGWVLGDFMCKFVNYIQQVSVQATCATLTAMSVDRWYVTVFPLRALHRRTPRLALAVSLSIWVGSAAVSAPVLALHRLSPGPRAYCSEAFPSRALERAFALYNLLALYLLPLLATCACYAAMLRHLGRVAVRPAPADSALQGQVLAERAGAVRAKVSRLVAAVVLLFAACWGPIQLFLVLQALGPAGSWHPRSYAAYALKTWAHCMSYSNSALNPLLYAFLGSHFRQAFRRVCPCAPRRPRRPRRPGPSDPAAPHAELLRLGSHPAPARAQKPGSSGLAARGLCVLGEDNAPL
Gonadotropin-releasing hormone receptor (Homo sapiens), sequence (P30968 whole entry, looked up): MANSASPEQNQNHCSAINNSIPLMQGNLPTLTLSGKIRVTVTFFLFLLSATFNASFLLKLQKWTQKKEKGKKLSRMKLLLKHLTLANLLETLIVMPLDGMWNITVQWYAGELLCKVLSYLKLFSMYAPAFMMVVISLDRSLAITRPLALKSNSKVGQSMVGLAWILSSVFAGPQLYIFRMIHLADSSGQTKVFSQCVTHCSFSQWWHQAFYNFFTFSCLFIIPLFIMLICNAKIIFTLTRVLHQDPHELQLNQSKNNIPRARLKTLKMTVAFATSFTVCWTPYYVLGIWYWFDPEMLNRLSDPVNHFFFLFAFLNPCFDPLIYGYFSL
Muscarinic acetylcholine receptor M1 (Homo sapiens), sequence (P11229 whole entry, looked up): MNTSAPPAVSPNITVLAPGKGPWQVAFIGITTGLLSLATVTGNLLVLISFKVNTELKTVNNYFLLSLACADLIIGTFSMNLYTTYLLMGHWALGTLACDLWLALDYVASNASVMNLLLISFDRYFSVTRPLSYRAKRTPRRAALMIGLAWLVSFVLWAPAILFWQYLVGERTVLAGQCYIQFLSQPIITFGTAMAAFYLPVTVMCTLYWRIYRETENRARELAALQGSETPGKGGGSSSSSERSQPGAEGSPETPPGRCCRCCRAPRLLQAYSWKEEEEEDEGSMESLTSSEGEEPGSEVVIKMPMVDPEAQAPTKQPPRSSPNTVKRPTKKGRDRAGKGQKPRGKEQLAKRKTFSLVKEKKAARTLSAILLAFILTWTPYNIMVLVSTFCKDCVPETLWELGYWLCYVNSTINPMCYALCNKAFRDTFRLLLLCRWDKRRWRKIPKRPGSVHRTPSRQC

As to `Clc1ccccc1-c1ccccc1Cl`, the Potency in experiment [1] was 55.3 µM (active). Also, the Potency result in [2], in experiment [3], in [4], in experiment [5], in experiment [6] and in experiment [7] was “inactive” each time. Moreover, the Potency result in [8], in [9], in [10], in experiment [11], in experiment [12] and in [13] was “inactive” in each case. Besides, the Potency result in experiment [14] and in experiment [15] was “inactive” each time.
For the compound `N#C/C=C/C#N`, the Potency result in [1], in experiment [2], in experiment [3], in experiment [4], in experiment [5] and in [7] was “inactive” in each case. Also, the Potency result in [16], in experiment [17], in experiment [9], in experiment [10], in experiment [18] and in experiment [11] was “inactive” in each case. The Potency entry in experiment [13] and in experiment [15] was “inactive” in each case. Further, the Potency in experiment [8] was 30.2 µM (active).
For the compound `CCC(CC)(CNC(=O)CCCO)c1cccc(OC)c1`, the Potency result in experiment [1], in [2], in [3], in experiment [4], in experiment [5] and in experiment [6] was “inactive” each time. Further, the Potency entry in experiment [16], in [8], in [17], in experiment [9], in experiment [11] and in experiment [12] was “inactive” throughout. In addition, the Potency entry in experiment [13], in experiment [14] and in [15] was “inactive” throughout.
`[Cl][Sn]([Cl])([Cl])[Cl]`: the Potency entry in experiment [1], in experiment [2], in experiment [3], in experiment [4], in experiment [5] and in [6] was “inactive” each time. Besides, the Potency result in experiment [16], in experiment [19], in experiment [8], in experiment [17], in experiment [9] and in experiment [10] was “inactive” throughout. The Potency entry in experiment [18], in experiment [11], in experiment [12], in [14] and in experiment [15] was “inactive” in each case.
Take `ClP(Cl)(Cl)(Cl)Cl`: the Potency entry in experiment [1], in experiment [2], in experiment [3], in experiment [4], in experiment [5] and in experiment [6] was “inactive” in each case. Besides, the Potency result in experiment [7], in experiment [19], in experiment [8], in experiment [17], in experiment [9] and in experiment [10] was “inactive” each time. The Potency entry in experiment [18], in experiment [11], in experiment [12], in [13], in [14] and in experiment [15] was “inactive” throughout.
For the compound `Cc1nnc2n1-c1sc(CCc3ccc(CC(C)C)cc3)cc1C(c1ccccc1Cl)=NC2C` (stereo not drawn), the Potency in [1] was 7.5 µM (active). Moreover, the Potency result in [2], in [3], in experiment [4], in [5], in experiment [6] and in [7] was “inactive” throughout. Further, the Potency entry in experiment [16], in experiment [9], in experiment [10], in experiment [18] and in experiment [13] was “inactive” throughout.
`OCCCBr`: the Potency entry in experiment [1], in experiment [2], in experiment [3], in experiment [4], in [5] and in experiment [6] was “inactive” in each case. Moreover, the Potency entry in experiment [8], in experiment [17], in experiment [9], in experiment [10], in experiment [18] and in [11] was “inactive” in each case. For the same compound, the Potency result in [12], in experiment [13] and in [15] was “inactive” in each case. In addition, the Potency in experiment [16] was 1.45 µM (active).
